Test results published in PubChem BioAssay AID1851 (National Center for Advancing Translational Sciences (NCATS), 2009).
Several values for one entry are separate records, joined by “and”; a condition that tells them apart may be missing. Identical values can stand only once. Hit rate of the full screen: of about 16,000 compounds, about 5,800 (36%) were called active. Not shown: some 23% with an inconclusive outcome. The call rests on the fitted dose curve; in most records, active means well fitted curve in the direction sought with a large enough effect; inconclusive means small, poorly fitted or top-dose-only effect, or effect the other way; inactive means no such curve, though single readings can be large or run the other way. Some of the results follow. The source holds several records for some structures; these can differ, active in one and inactive in another.
On the % scale 0 is the no-effect control and ±100 the full control effect.

The compounds below were run against Cytochrome P450 2C19 (Homo sapiens) (UniProt P33261) (assay: Cytochrome panel assay with activity outcomes). Conditions: recombinant CYP, pro-luciferin dealkylation, luminescence, p450-cyp2c19; series mostly up to 57.1 µM; activity, negative = inhibition: at the top concentration.
Chain of Cytochrome P450 2C19 (Homo sapiens) (P33261 whole entry, looked up): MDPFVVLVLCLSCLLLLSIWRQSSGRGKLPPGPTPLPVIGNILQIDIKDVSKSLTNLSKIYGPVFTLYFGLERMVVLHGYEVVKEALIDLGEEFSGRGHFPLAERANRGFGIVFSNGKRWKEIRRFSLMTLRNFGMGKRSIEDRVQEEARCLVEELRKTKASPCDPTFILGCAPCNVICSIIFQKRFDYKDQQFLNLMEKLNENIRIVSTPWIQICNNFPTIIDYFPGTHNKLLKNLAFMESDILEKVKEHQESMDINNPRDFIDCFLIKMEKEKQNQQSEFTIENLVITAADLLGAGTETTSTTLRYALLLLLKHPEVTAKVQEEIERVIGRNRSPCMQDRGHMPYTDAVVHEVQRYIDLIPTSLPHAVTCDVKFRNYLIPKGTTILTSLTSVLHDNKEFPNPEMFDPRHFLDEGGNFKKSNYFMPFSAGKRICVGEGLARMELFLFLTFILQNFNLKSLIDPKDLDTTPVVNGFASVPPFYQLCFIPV
In the case of `CCOC(=O)Nc1ccc2c(c1)OCO2`, the AC50 is reported as 20 µM (active). For `O=C(Nc1ccccc1)N1CCCC2(CCN(C(=O)c3ccco3)CC2)C1`, the “activity, negative = inhibition” value was -38.7% (inactive). With `O=C(CC(c1ccccc1)c1ccccc1)Nc1ccc2c(c1)OCCO2` the AC50 was 2.82 µM (active). In the case of `CCCc1nnc(SCC(=O)N2CCCC(C)C2)n1CC1CCCO1` (stereo not given), the “activity, negative = inhibition” value is reported as -12.9% (inactive). For `Cc1cc(C)n(-c2nc(NCC(C)O)c3c4c(sc3n2)COC(C)(C)C4)n1` (stereo not given), the “activity, negative = inhibition” value was -19.4% (inactive). `O=S(=O)(c1ccccc1)N1CCC2(CCN(Cc3ccncc3)CC2)CC1` was tested, and the “activity, negative = inhibition” value was -22.9% (inactive). For `CN1CCN(c2ncc3nc(-c4cc(F)cc(F)c4)c(=O)n(Cc4cccs4)c3n2)CC1`, the “activity, negative = inhibition” value was -27% (inactive). `CS[C@@H](CC(=O)O)C(=O)O` was tested, and the “activity, negative = inhibition” value was 17.7% [at 11.4 µM] (inactive). With `Cc1cccc2c1Oc1ccccc1[C@@H]2NC(=O)c1ccc([N+](=O)[O-])cc1` the activity, negative = inhibition was -12.7% [at 11.4 µM] (inactive). With `COC(=O)Cn1c(=N)n(CCN2CCCCC2)c2ccccc21` the “activity, negative = inhibition” value was 40.1% (inactive). `CN1CCC2(CC1)CCN(C(=O)c1cc(C(F)(F)F)cc(C(F)(F)F)c1)CC2` was tested, and the “activity, negative = inhibition” value was -21.7% (inactive). With `CC(=O)N1CCC2(CC1)CCN(C(=O)Nc1cccc(F)c1)CC2` the “activity, negative = inhibition” value was -4.74% (inactive). With `COc1ccc(-c2cc(C(F)(F)F)nc(N3CCN(C)CC3)n2)cc1OC` the “activity, negative = inhibition” value was -25.1% (inactive). In the case of `COc1ccc(C(=O)CCN(C)C)c2ccccc12`, the activity, negative = inhibition is reported as -37.3% [at 11.4 µM] (inactive). For `CCNc1ncc2ncc(=O)n(C[C@H]3CCCO3)c2n1`, the “activity, negative = inhibition” value was 13.9% (inactive). In the case of `O=C(COc1ccc(Cl)cc1)Nc1ccc(N2CCN(C(=O)c3ccco3)CC2)cc1`, the “activity, negative = inhibition” value is reported as -27.1% (inactive). For `O=C(/C=C/c1ccc(Cl)cc1)NCCSc1ccccc1`, the AC50 was 1.78 µM (active). `Cc1nc2cnc(Oc3ccccc3)nc2n(CCc2ccccc2)c1=O` was tested, and the “activity, negative = inhibition” value was -27.8% (inactive). With `COc1ccc(/C=N/NC(=O)c2cccc([N+](=O)[O-])c2)cc1OS(=O)(=O)c1ccc(C)cc1` the AC50 was 3.16 µM (active). With `Cc1ccccc1-c1nc(N(C)Cc2ccco2)c2ccccc2n1` the AC50 was 10 µM (active). In the case of `CN(C)CC(O)COc1cccc(OCC(O)CN(C)C)c1` (stereo not given), the “activity, negative = inhibition” value is reported as -26.1% (inactive). With `CCOc1[nH]n(-c2ccc(Cl)cc2)c(=O)c1C=Nc1ccc(O)cc1` the “activity, negative = inhibition” value was -6.82% (inactive). In the case of `Nc1nc(-c2ccccc2)c(-c2ccccc2)c(-c2nc(N)nc(-c3ccccc3)c2-c2ccccc2)n1`, the activity, negative = inhibition is reported as 13% [at 11.4 µM] (inactive). In the case of `COc1ccc(Br)cc1C(=O)Nc1ccc(Cc2ccncc2)cc1`, the AC50 is reported as 0.794 µM (active). In the case of `CCC(=O)NNC(=O)CCC(=O)Nc1ccccc1`, the “activity, negative = inhibition” value is reported as -11.9% (inactive). For `CN1CCN(c2ncc3nc(-c4ccc(Cl)cc4)c(=O)n(C4CC4)c3n2)CC1`, the “activity, negative = inhibition” value was -9.47% (inactive). In the case of `COc1ccc(CNc2ncncc2-c2ccc(N(C)C)cc2)c(OC)c1`, the AC50 is reported as 1.58 µM (active). In the case of `CCOc1ccc(-n2ccnc2SCC(=O)Nc2nnc(CC)s2)cc1`, the AC50 is reported as 8.91 µM (active). For `COc1cccc(Cn2c(=O)c(CCc3ccccc3)nc3cnc(N4CCN(C)CC4)nc32)c1`, the AC50 was 7.94 µM (active). With `Clc1ccc(COn2c(-c3ccccc3)nc3ccccc32)cc1` the AC50 was 0.141 µM (active). For `CCOc1ccc(C2=[N+]([O-])C(C)(C)N(O)C2(C)C)cc1`, the “activity, negative = inhibition” value was 2.26% (inactive). For `O=C(O)c1cccc(C(=O)O)c1S(=O)Cc1ccccc1` (stereo not given), the activity, negative = inhibition was 41.5% [at 11.4 µM] (inactive). `CC1(C)Oc2ccc(C#N)cc2[C@H](N2CCCC2=O)[C@H]1O` was tested, and the “activity, negative = inhibition” value was -39.4% (inactive). With `Cc1cc(Cl)ccc1OCC(=O)Nc1nc(N)nc(N)n1` the activity, negative = inhibition was 8.03% [at 11.4 µM] (inactive). With `COc1ccc2[nH]cc(CCNc3ncnc4ccc(-c5ccccc5OC)cc34)c2c1` the AC50 was 2 µM (active). For `O=C(O)c1ccc(C(=O)c2ccccc2C(=O)O)cc1C(=O)O`, the activity, negative = inhibition was -5.18% [at 11.4 µM] (inactive). `COC(=O)[C@@]1(Cc2ccc(F)cc2)[C@H]2c3cc(C(=O)N4CCCC4)n(Cc4ccc(S(C)(=O)=O)cc4)c3C[C@H]2CN1C(=O)c1ccccc1` was tested, and the “activity, negative = inhibition” value was -41.1% (inactive). For `O=C(O)C12CC3(C(=O)O)CC(C(=O)O)(CC(C(=O)O)(C1)C3=O)C2=O`, the activity, negative = inhibition was -11.5% [at 11.4 µM] (inactive). In the case of `O=C(NNC(=O)c1cc(-c2ccc(Cl)c(Cl)c2)nc2ccccc12)Nc1ccccc1`, the AC50 is reported as 4.47 µM (active). In the case of `CC(C)C(NC(=O)C1CCCCC1)C(=O)NCc1ccccn1` (stereo not given), the “activity, negative = inhibition” value is reported as -5.05% (inactive). For `Cc1ccc(C(=O)C(OC(=O)CNS(=O)(=O)c2ccccc2)c2ccccc2)cc1` (stereo not given), the AC50 was 10 µM (active). `COc1ccc(-c2nc3cnc(N4CCNCC4)nc3n(C)c2=O)cc1` was tested, and the “activity, negative = inhibition” value was -36.3% (inactive). With `Nc1nc(-c2ccc3ccccc3c2)cc(-c2cc(-c3ccc4ccccc4c3)nc(N)n2)n1` the activity, negative = inhibition was 10.1% [at 11.4 µM] (inactive). `O=C(Nc1ccccc1)N1CCC2(CC1)CCN(C(=O)c1cnccn1)CC2` was tested, and the “activity, negative = inhibition” value was -4.33% (inactive). `O=C(N/N=C/c1cccc(F)c1)c1csc2c1CCCC2` was tested, and the AC50 was 7.08 µM (active). For `O=C(Nc1ccccc1)[C@@]12C[C@@H]1/C(=N/O)c1ccccc1O2`, the AC50 was 10 µM (active). With `COc1cccc(Nc2ncc3nc(-c4ccc(Cl)cc4)c(=O)n(CCC#N)c3n2)c1` the “activity, negative = inhibition” value was -11.3% (inactive). In the case of `O=[N+]([O-])c1ccc(N2CCN(CCOc3nonc3-c3ccccc3)CC2)c(Cl)c1`, the AC50 is reported as 4.47 µM (active). For `CC(C)(C)NC(=S)Nc1ccc(Nc2ccccc2)cc1`, the AC50 was 4.47 µM (active). For `N#Cc1c(-c2ccccc2)no[n+]1[O-]`, the “activity, negative = inhibition” value was -4.21% (inactive). `O=c1c(-c2cccs2)nc2cncnc2n1-c1ccccc1` was tested, and the AC50 was 6.31 µM (active). With `c1ccc2c(CSCc3cccc4ccccc34)cccc2c1` the AC50 was 0.126 µM (active). For `Cc1csc(NC(=O)CNS(=O)(=O)c2cccs2)n1`, the AC50 was 14.1 µM (active). For `CCOC(=O)C1CCCN(S(=O)(=O)c2ccccc2)C1` (stereo not given), the AC50 was 4.47 µM (active). `CCOC(=O)C1=C(C)N=C2SC(C(=O)OC)=CC(=O)N2C1c1ccc(F)cc1` (stereo not given) was tested, and the AC50 was 1.26 µM (active). For `FC(F)(F)c1ccccc1-c1ccc2ncnc(N3CCOCC3)c2c1`, the AC50 was 0.631 µM (active). In the case of `N=C(N)SCCc1ccc(CCSC(=N)N)cc1`, the “activity, negative = inhibition” value is reported as -4% (inactive). With `COCn1c2ccccc2c2nnc(C(C)=O)nc21` the activity, negative = inhibition was 5.57% [at 11.4 µM] (inactive) and -2.14% [at 11.4 µM] (inactive). `CCOC(=O)c1[nH]c(C)c(C(=O)OCC(=O)N2c3ccccc3CC2C)c1C` (stereo not given) was tested, and the AC50 was 11.2 µM (active). For `NNC(=O)Cc1cccnc1`, the “activity, negative = inhibition” value was 7.22% [at 11.4 µM] (inactive). `CN(C)c1cc(-c2cccc(NS(C)(=O)=O)c2)ncn1` was tested, and the “activity, negative = inhibition” value was -19% (inactive). In the case of `COc1ccc(Cc2nnc(NC(=O)c3ccco3)s2)cc1`, the AC50 is reported as 14.1 µM (active). With `Cc1ccccc1OC1C(=O)N(Cc2ccc3c(c2)OCO3)C1c1sccc1C` (stereo not given) the AC50 was 1.12 µM (active). In the case of `Fc1ccc(Cn2c(SCc3ccc(F)c(C(F)(F)F)c3)nnc2C(F)(F)F)cc1`, the AC50 is reported as 2.82 µM (active). For `Cc1ccc2c(CC(=O)OCc3cc(=O)n4c(n3)sc3ccccc34)coc2c1`, the AC50 was 7.08 µM (active). With `Cc1cnc(CNc2ncncc2-c2ccc3c(c2)OCO3)cn1` the “activity, negative = inhibition” value was -31.6% (inactive). `COC(=O)[C@@]1(Cc2ccc(OC)cc2)[C@@H]2C(=CC(=O)[C@H]2CC(=O)C(=O)N(C)C)CN1C(=O)c1ccccc1` was tested, and the “activity, negative = inhibition” value was -31.9% (inactive). In the case of `O=C(c1cc(C(F)(F)F)cc(C(F)(F)F)c1)N1CCC[C@@]2(CCN(Cc3ccncc3)C2)C1`, the AC50 is reported as 0.2 µM (active). `CS(=O)(=O)N1CCC2(CCCN(c3ncccn3)C2)CC1` was tested, and the “activity, negative = inhibition” value was -32% (inactive). With `CCc1c(C)nc2ccc(Br)cc2c1Cl` the AC50 was 3.55 µM (active). For `CC1CCCN(CCCNC(=O)C2CC(=O)N(c3ccc(F)c(Cl)c3)C2)C1` (stereo not given), the AC50 was 31.6 µM (active). `CCSC1=C(C#N)C2(CCCCC2)C(C#N)=C(N)N1` was tested, and the AC50 was 5.01 µM (active). `CCCCCCCCCCCCCCSCC(=O)O` was tested, and the AC50 was “inactive”. In the case of `COC(=O)[C@@H]1CC[C@H](C)[C@@H](c2ccc(C)cc2)N1C(=O)c1ccc(/C=N\OC[C@@H](O)[C@H]2O[C@H]3OC(C)(C)O[C@H]3[C@@H]2O)cc1`, the AC50 is reported as 0.631 µM (active). With `CCN(CC)CCNc1ccc(CO)c2sc3ccccc3c(=O)c12` the activity, negative = inhibition was -7.59% [at 25.6 µM] (inactive). In the case of `CCC#CCOCC(=O)Nc1ccccc1`, the “activity, negative = inhibition” value is reported as 1.66% (inactive). With `CCCC(O)(CCC)C(=O)NN1CCCCC1` the “activity, negative = inhibition” value was -29.5% (inactive). `CS[C@]12C(=O)C[C@]3(C)[C@@H](CC[C@@]3(O)C(=O)CO)[C@@H]1CCC1=CC(=O)CC[C@]12C` was tested, and the AC50 was 3.16 µM (active). `COc1ccccc1CN1C(=O)c2ccncc2C1=O` was tested, and the AC50 was 14.1 µM (active). With `O=C(O)c1nnsc1-c1ccc(-c2snnc2C(=O)O)cc1` the “activity, negative = inhibition” value was -40.8% [at 11.4 µM] (inactive). For `Cc1ccc(/C=C/C(=O)N2CC(C)CC(C)C2)o1` (stereo not given), the AC50 was 11.2 µM (active). For `CCCCCCCCCCCCCCCCCC(=O)O[C@H](CC(=O)O)C[N+](C)(C)C`, the “activity, negative = inhibition” value was -2.77% (inactive). For `N=C(N)SCc1cccc(-c2nc3ccccc3c(=O)o2)c1`, the “activity, negative = inhibition” value was 16.9% [at 11.4 µM] (inactive). `Cc1c(NC(=O)Nc2c(Cl)cccc2Cl)c(=O)n(-c2ccccc2)n1C` was tested, and the activity, negative = inhibition was 10.7% [at 11.4 µM] (inactive). `CC(=O)OC[C@@H]1O[C@H](C/C=N\OC[C@@H](O)COCc2ccco2)C=C[C@@H]1OC(C)=O` was tested, and the activity, negative = inhibition was 14.8% [at 11.4 µM] (inactive). For `CN1C(C(=O)Nc2ccccn2)=C(O)c2ccccc2S1(=O)=O`, the AC50 was “inactive and 6.31 µM (active)”. With `Cc1ncc([N+](=O)[O-])n1CC(=O)NCc1ccccc1` the “activity, negative = inhibition” value was -0.585% (inactive). `COc1ccc2c(CC(=O)NCC3CCC(C(=O)O)CC3)cc(=O)oc2c1` (stereo not given) was tested, and the “activity, negative = inhibition” value was -27.3% (inactive). `CCNc1ncc2nc(-c3ccccc3)c(=O)n(CCC#N)c2n1` was tested, and the “activity, negative = inhibition” value was -3.99% (inactive). In the case of `Cn1nnnc1SCc1ccccc1[N+](=O)[O-]`, the AC50 is reported as 25.1 µM (active). With `COC(=O)CNC(c1ccccc1Cl)c1cc(Br)ccc1NC(=O)CCN1CCOCC1` (stereo not given) the AC50 was 28.2 µM (active). With `CCCCCC1CCC(C(=O)NNC(=S)NCC)CC1` (stereo not given) the AC50 was 17.8 µM (active). For `N[C@@H](C(=O)O)c1ccc(O)c(C(=O)O)c1`, the “activity, negative = inhibition” value was -11.4% (inactive). In the case of `CCOC(=O)COc1cc(OCC(=O)OCC)c2c(=O)cc(-c3ccccc3)oc2c1`, the AC50 is reported as 14.1 µM (active). `O=[N+]([O-])c1ccc(N2CCCCC2)c(Cl)c1N1CCCCC1` was tested, and the AC50 was 1.41 µM (active).
